In the antibiotic and cytotoxicity screens of Wong et al. (2023) one finds cytotoxicity call data, which are given here for 66 molecules.

Screen size: about 39,000 compounds; about 3,300 (8.5%) were called active. Shown is part of a subset that was picked to be rich in actives.

This test has as its system HepG2. In words: cytotoxicity call (relative viability < 0.9). The following applies: 10 µM.
In the case of `O=C(/C=C/c1ccccc1)c1ccc(O[C@@H]2O[C@H](CO)[C@@H](O)[C@H](O)[C@H]2O)cc1O`, the cytotoxicity call is “inactive”. Next, `CC(C)N1C[C@H](CNCc2ccc(Oc3ccccc3)cc2)Oc2c(NC(=O)c3ccncc3)cccc2C1=O`: “inactive”.

`O=C(C[C@@H]1C[C@@H]2c3cc(NC(=O)c4ccc5c(c4)OCO5)ccc3O[C@@H]2[C@H](CO)O1)NCc1ccc(Oc2ccccc2)cc1`: the cytotoxicity call is “active”. Take `C[C@@H]1CN([C@H](C)CO)C(=O)c2cccc(NC(=O)NC3CCCCC3)c2O[C@H]1CN(C)C(=O)Nc1ccc(C(F)(F)F)cc1`: the cytotoxicity call was “active”.

As to `O=C(Nn1cnnc1)c1ccccc1`, the cytotoxicity call was “inactive”. The value for `C[C@@H]1CCCCO[C@@H](CN(C)CC2CCCCC2)[C@@H](C)CN([C@H](C)CO)C(=O)c2cc(NC(=O)Nc3ccccc3)ccc2O1` was “active”; that for `Cc1noc(C)c1S(=O)(=O)Nc1ccc2c(c1)C(=O)N([C@H](C)CO)C[C@@H](C)[C@@H](CN(C)S(=O)(=O)c1c(C)noc1C)O2` was “inactive”. Next, `O=C(C[C@H]1CC[C@@H]2[C@H](COC[C@H](O)CN2Cc2cccc(C(F)(F)F)c2)O1)NCCc1ccncc1`: “inactive”; `O=C(C[C@@H]1CC[C@H]2[C@@H](COC[C@@H](O)CN2C(=O)Nc2ccc(Cl)c(Cl)c2)O1)NCc1ccncc1`: “inactive”.

On to `COc1ccc(S(=O)(=O)N[C@H]2CC[C@@H](CCNC(=O)CN3CCOCC3)O[C@@H]2CO)cc1`, for which the cytotoxicity call is “inactive”.

Take `Nc1ccccc1S(N)(=O)=O`: the cytotoxicity call was “inactive”. The value for `Cc1noc(C)c1S(=O)(=O)Nc1ccc2c(c1)C(=O)N([C@@H](C)CO)C[C@H](C)[C@@H](CN(C)Cc1ccccc1)OCCCC[C@@H](C)O2` was “inactive”. On to `C[C@H]1CN([C@@H](C)CO)C(=O)c2cc(NC(=O)Nc3ccc4c(c3)OCO4)ccc2O[C@@H]1CN(C)Cc1ccc(C(F)(F)F)cc1`, for which the cytotoxicity call was “inactive”.

Consider `CO[C@@H]1CN(C)C(=O)c2cc(NC(=O)Nc3cccc(Cl)c3)ccc2OC[C@@H](C)N(C(=O)Nc2c(C)noc2C)C[C@@H]1C`, for which the cytotoxicity call was “inactive”. Next, `C[C@H]1CN([C@@H](C)CO)C(=O)c2cc(NS(=O)(=O)c3ccccc3)ccc2O[C@@H]1CN(C)Cc1ccc(Oc2ccccc2)cc1`: “inactive”; `COc1ccc(S(=O)(=O)N(C)C[C@@H]2OCCCC[C@@H](C)Oc3ccc(NC(=O)CCC(F)(F)F)cc3C(=O)N([C@@H](C)CO)C[C@@H]2C)cc1`: “inactive”; `COc1ccc([C@@H]([C@H](Cc2ccccc2)OC(C)=O)N2C[C@@H](OC(C)=O)[C@@H]3C(=NO[C@H]3c3ccccc3)[C@@H]2Cc2ccccc2)cc1`: “inactive”. The value for `Cc1ccc(S(=O)(=O)N(C)C[C@@H]2OCCCC[C@H](C)Oc3ccc(NC(=O)Nc4ccc(C(F)(F)F)cc4)cc3C(=O)N([C@H](C)CO)C[C@H]2C)cc1` was “inactive”. The value for `CNC(=O)C[C@@H]1CC[C@H]2[C@@H](COC[C@@H](O)CN2C(=O)c2ccccn2)O1` was “inactive”; that for `Cc1ccc2nc(CN)[nH]c2c1` was “inactive”. For the molecule `COc1ccc(S(=O)(=O)N(C)C[C@H]2Oc3c(NC(=O)c4ccncc4)cccc3C(=O)N([C@H](C)CO)C[C@H]2C)cc1`, the cytotoxicity call is “inactive”. Next, `Nc1cccc(-c2cccs2)c1`: “inactive”; `Cc1ccc(C(=O)N(CCCN)[C@@H](c2nc3cc(Cl)ccc3c(=O)n2Cc2ccccc2)C(C)C)cc1`: “active”.

In the case of `C[C@H](CO)N1C[C@H](C)[C@@H](CN(C)C(=O)Nc2cccc3ccccc23)Oc2c(NC(=O)Nc3ccc(C(F)(F)F)cc3)cccc2C1=O`, the cytotoxicity call is “inactive”.

As for `COc1ccc(CN(C)C[C@H]2OCCCC[C@H](C)Oc3ccc(NS(=O)(=O)c4ccc(Cl)cc4)cc3C(=O)N([C@@H](C)CO)C[C@H]2C)cc1`, the cytotoxicity call is “inactive”. Next, `O=c1ccc2c[nH][nH]c-2c1`: “inactive”.

Take `C[C@H](CO)N1C[C@H](C)[C@@H](CN(C)C(=O)Nc2ccc(F)cc2)Oc2ccc(NC(=O)CCCCCC(=O)Nc3ccccc3N)cc2CC1=O`: the cytotoxicity call is “inactive”. The value for `Cc1noc(C)c1NC(=O)N[C@@H]1CC[C@H](CC(=O)NCCCN(C)C)O[C@@H]1CO` was “inactive”; that for `CCOC(=O)Cn1cc(F)c(=O)[nH]c1=O` was “inactive”; that for `C[C@H]1CCCCO[C@H](CN(C)C(=O)CCC(F)(F)F)[C@@H](C)CN([C@@H](C)CO)C(=O)c2cc(NS(=O)(=O)c3cccs3)ccc2O1` was “inactive”. The value for `CC1CCC2(OC1)OC1CC3C4CCC5CC(O)CCC5(C)C4CCC3(C)C1C2C` (configuration not stated) was “inactive”. As to `C[C@@H]1CN([C@H](C)CO)C(=O)c2cc(NC(=O)CCCN(C)C)ccc2O[C@@H]1CN(C)C(=O)Nc1ccc2c(c1)OCO2`, the cytotoxicity call is “inactive”. The value for `C[C@@H]1CN([C@H](C)CO)C(=O)Cc2cc(NS(=O)(=O)c3ccccc3)ccc2O[C@H]1CN(C)Cc1ccc(-c2ccccc2)cc1` was “inactive”; that for `C[C@@H]1CN([C@@H](C)CO)C(=O)c2cc(NS(=O)(=O)c3cn(C)cn3)ccc2O[C@H]1CN(C)S(C)(=O)=O` was “active”; that for `C[C@@H]1CN([C@@H](C)CO)C(=O)c2cc(NC(=O)Nc3ccccc3)ccc2O[C@@H]1CN(C)Cc1ccc(-c2ccccc2)cc1` was “active”. As to `C[C@H](CO)N1C[C@H](C)[C@@H](CN(C)Cc2ccc(-c3ccccc3)cc2)Oc2c(NC(=O)CCCCCC(=O)Nc3ccccc3N)cccc2C1=O`, the cytotoxicity call is “active”. As to `Cc1cc(C(=O)Nc2cccc3c2O[C@@H](CN(C)C(=O)Nc2ccccc2)[C@H](C)CN([C@@H](C)CO)C3=O)n(C)n1`, the cytotoxicity call was “inactive”. Next, `C=CC[C@@H](CC(=O)N[C@@H](CO)Cc1ccccc1)C(=O)NC[C@H](OC(=O)[C@@H](CC=C)Cc1ccc(F)cc1)c1ccccc1`: “inactive”; `C[C@@H]1CN([C@H](C)CO)C(=O)c2cc(NC(=O)c3ccccc3)ccc2O[C@@H](C)CCCCO[C@H]1CN(C)Cc1ccc(Cl)c(Cl)c1`: “active”. Next, `C[C@@H]1CN([C@H](C)CO)C(=O)c2cccc(NC(=O)Nc3ccc(C(F)(F)F)cc3)c2O[C@@H]1CN(C)Cc1ccc(-c2ccccc2)cc1`: “active”; `C[C@H](CO)N1C[C@H](C)[C@H](CN(C)C(=O)Nc2ccc(C(F)(F)F)cc2)Oc2ccc(NC(=O)Cc3ccccc3)cc2CC1=O`: “inactive”; `C[C@@H]1CN([C@@H](C)CO)C(=O)c2cc(NC(=O)C3CCCCC3)ccc2O[C@@H](C)CCCCO[C@H]1CN(C)CC1CCCCC1`: “active”.

Turning to `C[C@H]1CN([C@@H](C)CO)S(=O)(=O)c2ccc(C#CC(C)(C)O)cc2O[C@H]1CN(C)Cc1ccccc1`, the cytotoxicity call is “inactive”. Consider `C=CCC[C@H](Cc1ccc(F)cc1)C(=O)OC[C@@H](Cc1c[nH]c2ccccc12)NC(=O)[C@@H](CC=C)CC(=O)N[C@@H](CO)Cc1ccccc1`, for which the cytotoxicity call was “inactive”.

Take `CNC[C@H]1Oc2ccc(NC(=O)Cn3cnnn3)cc2CC(=O)N([C@H](C)CO)C[C@@H]1C`: the cytotoxicity call is “inactive”.

Regarding `C[C@@H]1CN([C@H](C)CO)C(=O)c2cccc(NC(=O)Nc3ccc(F)cc3)c2O[C@@H]1CN(C)Cc1ccc(C(F)(F)F)cc1`, the cytotoxicity call was “inactive”. As for `O=C(C[C@@H]1C[C@H]2c3cc(NS(=O)(=O)c4ccc(F)cc4)ccc3O[C@H]2[C@H](CO)O1)NC1CCCC1`, the cytotoxicity call is “inactive”.

`COc1ccc(S(=O)(=O)Nc2cccc3c2O[C@@H](CN(C)Cc2ccc(-c4ccccc4)cc2)[C@@H](C)CN([C@@H](C)CO)C3=O)cc1`: the cytotoxicity call is “inactive”. Consider `CO[C@H]1CN(C)C(=O)c2ccc(NC(=O)NC(C)C)cc2OC[C@@H](C)N(Cc2ccc(-c3ccccn3)cc2)C[C@H]1C`, for which the cytotoxicity call is “inactive”. The value for `C[C@H](CO)N1C[C@H](C)[C@H](CN(C)C(=O)CCC(F)(F)F)OCc2ccccc2-c2c(n(C)c3ccccc23)C1=O` was “inactive”. Regarding `CCN(CC)CCNc1ccc(COc2ccccc2/C=C(C)/C=C/C(=O)NO)c2sc3ccccc3c(=O)c12`, the cytotoxicity call was “inactive”.

Turning to `COc1ccc(C(=O)Nc2cccc(CN3C(=O)[C@]4(O[C@H](CC(=O)N(CCO)Cc5ccccc5)[C@@H]([Si](C)(C)c5ccc(OC)cc5)[C@@H]4C)c4ccccc43)c2)cc1`, the cytotoxicity call was “active”. Next, `CC1(C)C[C@@](CCN)(Cc2ccccc2)CCO1`: “inactive”. Consider `COc1ccc(S(=O)(=O)Nc2ccc3c(c2)C(=O)N([C@H](C)CO)C[C@@H](C)[C@H](CN(C)C(=O)Nc2ccc(F)cc2)OCCCC[C@H](C)O3)cc1`, for which the cytotoxicity call is “inactive”.

Regarding `C[C@@H]1CN([C@@H](C)CO)C(=O)c2cc(NC(=O)Cc3cn(C)c4ccccc34)ccc2O[C@H]1CN(C)Cc1ccc(Oc2ccccc2)cc1`, the cytotoxicity call is “inactive”. Next, `NCCc1ccc(O)c(O)c1`: “inactive”; `C[C@@H]1CN([C@@H](C)CO)C(=O)c2cccc(NS(=O)(=O)c3cccs3)c2O[C@H]1CN(C)S(=O)(=O)c1ccc(F)cc1`: “inactive”; `C[C@@H]1CCCCO[C@H](CN(C)Cc2ccccc2)[C@H](C)CN([C@H](C)CO)C(=O)c2cc(NS(=O)(=O)c3ccc(F)cc3)ccc2O1`: “inactive”. Next, `[N-]=[N+]=Nc1ccccc1C[C@]1(C(=O)N2CCCCC2)N=C(c2ccc(OCCCO)cc2)O[C@H]1c1ccccc1`: “active”. The value for `C[C@@H]1CN([C@H](C)CO)C(=O)c2cc(NC(=O)CCC(F)(F)F)ccc2O[C@@H](C)CCCCO[C@H]1CN(C)Cc1ccncc1` was “inactive”; that for `CO[C@H]1CN(C)C(=O)c2cc(NC(=O)Nc3ccccc3)ccc2OC[C@@H](C)N(C(=O)CN(C)C)C[C@@H]1C` was “inactive”.

`C[C@H]1CN([C@@H](C)CO)C(=O)c2cc(NC(=O)Cn3cnnn3)ccc2O[C@@H]1CN(C)S(=O)(=O)c1ccccc1`: the cytotoxicity call was “inactive”.

With `COC(=O)C1=C2CC[C@H](CO)NC(=O)N[C@H](Cc3ccccc3)C(=O)NCc3cn(nn3)C[C@H](Cc3ccccc3)NC(=O)c3oc(c(C(=O)OC)c3C(=O)OC)CC[C@H](CO)NC(=O)N[C@H](Cc3ccccc3)C(=O)NCc3cn(nn3)C[C@H](Cc3ccccc3)NC(=O)C(=C1C(=O)OC)O2`, the cytotoxicity call is “inactive”. The value for `C[C@@H]1CN([C@@H](C)CO)C(=O)c2cccc(NS(=O)(=O)c3ccc(F)cc3)c2O[C@@H]1CN(C)C(=O)Nc1ccc(C(F)(F)F)cc1` was “active”; that for `Cc1ccc(S(=O)(=O)Nc2ccc3c(c2)C(=O)N([C@H](C)CO)C[C@H](C)[C@@H](CN(C)C(=O)Nc2ccc(C(F)(F)F)cc2)OCCCC[C@@H](C)O3)cc1` was “inactive”; that for `O=C1c2ccccc2[C@@]2(Cc3ccccc3N(C3CC3)C2=O)[C@H](c2ccc(CO)cc2)N1Cc1ccccc1Cl` was “inactive”.
